High-throughput results as filed in PubChem.
pPAFAH inh = pPAFAH (human) enzyme inhibition | AID 463082 | inhibition, % at 3.39 µM | Q13093 | 330,000 tested, 1.5% active | recombinant pPAFAH, FP-rhodamine probe fluorescence polarization;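 active means inhibition above the mean inhibition across the screen plus 3 SD, cut at about 25% in these data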;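 further: inhibitors block binding of the rhodamine activity-based probe so polarization drops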
PAFAH2 inh = inhibitors of human PAFAH2; 340,000 tested, 0.99% active; inhibition, % at 3.39 µM; recombinant PAFAH2, FP-rhodamine activity probe, fluorescence polarization; Q99487;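 active means inhibition above the mean over all tested compounds plus 3 SD, cut at about 30% in these data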;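 further: inhibitors block probe labeling of enzyme so polarization drops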
PME-1 primary = blocks human protein phosphatase methylesterase 1 | Q9Y570 | recombinant PME-1, FP-Rh probe fluorescence polarization | inhibition, % at 5.9 µM | 320,000 tested, 0.53% active | AID 2130;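 active means inhibition above the campaign mean of all compounds plus 3 SD, cut at about 26% in these data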;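 further: competitive labeling of PME-1 active site by serine hydrolase directed probe; inhibitors block probe labeling so polarization falls and inhibition rises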
Target sequence (Q9Y570 whole entry, looked up): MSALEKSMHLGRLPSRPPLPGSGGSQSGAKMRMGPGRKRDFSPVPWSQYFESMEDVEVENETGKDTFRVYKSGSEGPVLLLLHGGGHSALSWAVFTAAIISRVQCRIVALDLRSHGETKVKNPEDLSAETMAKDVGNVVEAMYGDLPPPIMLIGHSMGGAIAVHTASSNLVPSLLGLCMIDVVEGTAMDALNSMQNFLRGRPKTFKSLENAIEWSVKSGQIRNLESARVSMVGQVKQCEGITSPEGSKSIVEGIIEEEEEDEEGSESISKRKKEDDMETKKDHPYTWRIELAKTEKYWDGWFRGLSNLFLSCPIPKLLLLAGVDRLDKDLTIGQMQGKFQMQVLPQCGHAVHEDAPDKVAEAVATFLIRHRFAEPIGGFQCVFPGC
Fam108B inh = Fam108B inhibition, counter-screen for RBBP9 inhibitors; recombinant Fam108B, FP-Rh probe fluorescence polarization; inhibition, % at 9.51 µM; 300,000 tested, 0.33% active; AID 1947;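 active means inhibition above the screen mean inhibition plus 3 SD, computed separately per campaign, cut at about 18% in these data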;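 further: inhibitors lower polarization as less probe binds the enzyme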
PAFAH1B2 inh = inhibitors of human PAFAH1B2 | P68402 | recombinant PAFAH1B2, FP-rhodamine activity probe, fluorescence polarization | inhibition, % at 3.39 µM | 340,000 tested, 1.2% active;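 active means inhibition above the mean of all tested compounds plus 3 SD, cut at about 24% in these data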
Target sequence (P68402 whole entry, looked up): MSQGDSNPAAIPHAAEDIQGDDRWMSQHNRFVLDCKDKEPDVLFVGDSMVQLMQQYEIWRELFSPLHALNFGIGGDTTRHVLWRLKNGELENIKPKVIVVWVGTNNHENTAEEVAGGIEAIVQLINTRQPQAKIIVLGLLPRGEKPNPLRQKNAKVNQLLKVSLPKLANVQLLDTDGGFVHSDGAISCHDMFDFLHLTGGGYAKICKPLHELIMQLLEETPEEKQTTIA
PAFAH1B3 FP inh = inhibitors of human PAFAH1B3. Q15102. recombinant PAFAH1B3, FP-rhodamine probe, fluorescence polarization. inhibition, % at 3.39 µM. 340,000 tested, 0.28% active. AID 492972;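 active means inhibition above the screen-wide average of all tested compounds plus 3 SD, cut at about 25% in these data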
PAFAH2 confirm = confirmation of human PAFAH2 inhibitors. shares compounds with PAFAH2 inh. AID 493030. 2,300 tested, 65% active. inhibition, % at 3.39 µM. recombinant PAFAH2, FP-rhodamine activity probe, fluorescence polarization;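 active means mean inhibition over three repeats above a set limit taken from the earlier primary screen, cut at about 30% in these data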;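 further: inhibitor blocks binding of rhodamine activity probe so polarization falls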
A number is an active result. This is a sample that favours compounds with a hit; in the whole collection about 2.9% have one here.

What do the screens show for `N#Cc1ccsc1NC(=O)CN1C(=O)NC2(CCCCC2)C1=O`?
pPAFAH inh: inactive; PAFAH2 inh: inactive; PME-1 primary: inactive; Fam108B inh: inactive; PAFAH1B2 inh: inactive; PAFAH1B3 FP inh: inactive

Results for O=C(COC(=O)CC1CC2CCC1C2)Nc1ccccc1[N+](=O)[O-] (stereo not given) ?
pPAFAH inh: inactive; PAFAH2 inh: 66; PAFAH1B2 inh: inactive; PAFAH1B3 FP inh: inactive; PAFAH2 confirm: 59

How did C/C(=N\NC(=O)c1c(Cl)c(C)nn1C)c1cccc(NC(=O)COc2ccc(Cl)cc2)c1 do in these assays?
pPAFAH inh: inactive; PAFAH2 inh: inactive; PME-1 primary: inactive; Fam108B inh: inactive; PAFAH1B2 inh: inactive; PAFAH1B3 FP inh: inactive

Results for Cc1ccc2nc(-c3cccs3)oc(=O)c2c1 ?
pPAFAH inh: inactive; PAFAH2 inh: 54; PME-1 primary: inactive; Fam108B inh: inactive; PAFAH1B2 inh: inactive; PAFAH1B3 FP inh: inactive; PAFAH2 confirm: 54

How did CCOc1cc(C(=O)OCC(=O)Nc2c(C)cccc2C)ccc1OCC(=O)N1CCOCC1 do in these assays?
pPAFAH inh: inactive; PAFAH2 inh: 50.5; PME-1 primary: inactive; Fam108B inh: inactive; PAFAH1B2 inh: inactive; PAFAH1B3 FP inh: inactive; PAFAH2 confirm: 67.7

Results for CC(C)n1nc(C(=O)Nc2nnc(SCc3c(Cl)cccc3Cl)s2)c2ccccc2c1=O ?
pPAFAH inh: inactive; PAFAH2 inh: 40; PME-1 primary: inactive; Fam108B inh: inactive; PAFAH1B2 inh: inactive; PAFAH1B3 FP inh: inactive; PAFAH2 confirm: 66

Results for CN(Cc1nccs1)C(=O)C1CCC(=O)N(CCCc2ccccc2)C1 (stereo not given) ?
PAFAH2 inh: 31; PAFAH1B2 inh: inactive; PAFAH1B3 FP inh: inactive; PAFAH2 confirm: inactive

Results for COc1cc(NC(=O)Nc2cccc(Cl)c2)c(C(=O)O)cc1OC ?
pPAFAH inh: inactive; PAFAH2 inh: 32; PME-1 primary: inactive; Fam108B inh: inactive; PAFAH1B2 inh: inactive; PAFAH1B3 FP inh: inactive; PAFAH2 confirm: inactive

How did CCOC(=O)C1=CNS(=O)(=O)NC1c1ccc(C(F)(F)F)cc1 (stereo not given) do in these assays?
pPAFAH inh: inactive; PAFAH2 inh: inactive; PAFAH1B2 inh: inactive; PAFAH1B3 FP inh: inactive

How did O=C(COC(=O)c1cccs1)Nc1ccc(Cl)cn1 do in these assays?
pPAFAH inh: inactive; PAFAH2 inh: 67; PAFAH1B2 inh: inactive; PAFAH1B3 FP inh: inactive; PAFAH2 confirm: 73

Results for O=C(CSc1ccccc1C(=O)O)c1ccc([N+](=O)[O-])cc1 ?
pPAFAH inh: inactive; PAFAH2 inh: 46; PME-1 primary: inactive; Fam108B inh: inactive; PAFAH1B2 inh: inactive; PAFAH1B3 FP inh: inactive; PAFAH2 confirm: 56

What do the screens show for `CCOC(=O)Nc1ccc2c(c1)N(C(=O)CN(CC)CC)c1ccccc1C=C2`?
pPAFAH inh: inactive; PAFAH2 inh: inactive; PME-1 primary: inactive; Fam108B inh: inactive; PAFAH1B2 inh: inactive; PAFAH1B3 FP inh: inactive

How did CC(C)C(NC(=O)c1ccccc1F)C(=O)NCCc1ccccn1 (stereo not given) do in these assays?
pPAFAH inh: inactive; PAFAH2 inh: inactive; PME-1 primary: inactive; Fam108B inh: inactive; PAFAH1B2 inh: inactive; PAFAH1B3 FP inh: inactive

How did O=S(=O)(c1ccc(S(=O)(=O)n2cnc3ccccc32)cc1)N1CCCCCC1 do in these assays?
pPAFAH inh: inactive; PAFAH2 inh: inactive; PME-1 primary: inactive; Fam108B inh: inactive; PAFAH1B2 inh: inactive; PAFAH1B3 FP inh: inactive

What do the screens show for `Fc1ccc(C2CC(c3cccs3)=NN2C(=S)Nc2ccccc2)cc1` (stereo not given)?
pPAFAH inh: inactive; PAFAH2 inh: inactive; PME-1 primary: inactive; Fam108B inh: inactive; PAFAH1B2 inh: inactive; PAFAH1B3 FP inh: inactive

How did CCC(C)Nc1nc(N)c([N+](=O)[O-])c(Nc2ccccc2OC)n1 (stereo not given) do in these assays?
pPAFAH inh: inactive; PAFAH2 inh: inactive; PME-1 primary: inactive; Fam108B inh: inactive; PAFAH1B2 inh: inactive; PAFAH1B3 FP inh: inactive

Results for COc1cc(C2C(C#N)=C(N)Oc3cc(C)n(CCc4ccccc4)c(=O)c32)cc2c1OCO2 (stereo not given) ?
pPAFAH inh: inactive; PAFAH2 inh: inactive; PME-1 primary: inactive; Fam108B inh: inactive; PAFAH1B2 inh: inactive; PAFAH1B3 FP inh: inactive

How did Cc1ccc(-c2nc(N)sc2CC(=O)OCC(=O)NCCC(C)C)cc1 do in these assays?
pPAFAH inh: inactive; PAFAH2 inh: inactive; PME-1 primary: inactive; Fam108B inh: inactive; PAFAH1B2 inh: inactive; PAFAH1B3 FP inh: inactive

What do the screens show for `N#CCC(=O)Nc1ccc(C(=O)OCC(=O)c2c[nH]c3ccccc23)cc1`?
pPAFAH inh: inactive; PAFAH2 inh: inactive; PAFAH1B2 inh: inactive; PAFAH1B3 FP inh: inactive

What do the screens show for `CC(NC(=O)COC(=O)/C=C/c1ccc2c(c1)OCO2)c1ccccc1` (stereo not given)?
pPAFAH inh: inactive; PAFAH2 inh: 47; PME-1 primary: inactive; PAFAH1B2 inh: inactive; PAFAH1B3 FP inh: inactive; PAFAH2 confirm: 38

How did COc1ccc(CN(C(=O)c2snc(C(N)=O)c2N)C(C(=O)NC2CCCC2)c2cc(OC)ccc2OC)cc1 (stereo not given) do in these assays?
pPAFAH inh: inactive; PAFAH2 inh: inactive; PME-1 primary: inactive; Fam108B inh: inactive; PAFAH1B2 inh: inactive; PAFAH1B3 FP inh: inactive

Results for COC(=O)c1cc(COC(=O)c2ccc(OC)c(S(=O)(=O)N3CCCC3)c2)oc1C ?
PAFAH2 inh: 41; PAFAH1B2 inh: inactive; PAFAH1B3 FP inh: inactive; PAFAH2 confirm: inactive

What do the screens show for `O=c1cc(-c2ccc(O)c(O)c2)oc2ccc3ccccc3c12`?
PAFAH2 inh: 35; PAFAH1B2 inh: inactive; PAFAH1B3 FP inh: inactive; PAFAH2 confirm: 47

What do the screens show for `COc1cccc(-c2nc3ccccc3c(=O)o2)c1`?
pPAFAH inh: inactive; PAFAH2 inh: 68; PME-1 primary: inactive; Fam108B inh: inactive; PAFAH1B2 inh: inactive; PAFAH1B3 FP inh: inactive; PAFAH2 confirm: 73

What do the screens show for `Cc1ccc(C(=O)OCC(=O)NC2CCCC2)cc1`?
pPAFAH inh: inactive; PAFAH2 inh: 82; PME-1 primary: inactive; Fam108B inh: inactive; PAFAH1B2 inh: inactive; PAFAH1B3 FP inh: inactive; PAFAH2 confirm: 76

What do the screens show for `Cn1c(CN2CCN(CCO)CC2)c(C#N)c2ccccc21`?
pPAFAH inh: inactive; PAFAH2 inh: inactive; PME-1 primary: inactive; Fam108B inh: inactive; PAFAH1B2 inh: inactive; PAFAH1B3 FP inh: inactive

What do the screens show for `Cc1cc(C)cc(OCC(=O)OCC(=O)Nc2cc(S(=O)(=O)N3CCOCC3)ccc2C)c1`?
pPAFAH inh: inactive; PAFAH2 inh: inactive; PME-1 primary: inactive; PAFAH1B2 inh: inactive; PAFAH1B3 FP inh: inactive
